Source: PubChem BioAssay
HepG2 viability = counter-screen for TGF-b inhibitors: cytotoxicity in HepG2 cells | HepG2 CAGA-GFP viability, ATP luminescence, 18 h | Potency, µM (series often up to 46.1 µM), actives largely listed as cytotoxic | hit rate 0.76% among 410,000 | AID 588856
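CellTiter-Glo luminescence gave cytotoxicity after 18 hours at 37 degrees C. The cells were HepG2 CAGA-GFP in 1% FBS DMEM, stimulated with 500 pg/mL TGF-beta after compound addition. %Activity was normalised to no-cell wells (complete cell-killing) and DMSO (no toxicity), and curves were fitted and classified.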
TGFb inhibitor = inhibitors of TGF-b signaling. HepG2 CAGA-GFP TGF-b/SMAD3 reporter, GFP fluorescence, 18 h; TGF-beta stimulated, 500 pg/mL final. Potency, µM (titrated, usually from 46.1 µM), most hits filed as inhibitors. hit rate 1.2% among 410,000. AID 588855; further: nearly all actives have a fitted effect of over 65% in size
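Cell-based qHTS in HEPG2 carrying a CAGA-GFP Smad reporter; compounds added before 500 pg/mL final TGF-beta, 18 h incubation at 37 degrees C, GFP fluorescence quantified per cell by imaging cytometry.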
ATXN viability = reduces viability in counter-screen for ATXN expression inhibitors; S2 cells (HEK-293 line with an ATXN2-luciferase reporter) viability, CellTiter-Fluor protease fluorescence, 24 h; Potency, µM (top dose mostly 56.7 µM), actives largely listed as cytotoxic; hit rate 0.49% among 400,000; AID 651635; further: nearly all actives have a fitted effect of over 40% in size
ATXN2 expr inh = inhibitors of ATXN2 expression. HEK-293 ATXN2-luciferase reporter, luminescence, 24 h. Potency, µM (highest dose often 57 µM), actives largely listed as inhibitors. hit rate 0.72% among 360,000. AID 1745845; further: nearly all actives have a fitted effect of over 55% in size
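ATXN2-luciferase reporter cells (luciferase flanked by upstream and downstream ATXN2 gene portions) were treated 24 h at 37 °C with compounds at up to 57 uM. SteadyGlo luminescence gave expression; GF-AFC fluorescence gave viability.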
DT40 TDP1 no CPT = qHTS for Inhibitors of human tyrosyl-DNA phosphodiesterase 1 (TDP1): qHTS in cells in absence of CPT; DT40 Tdp1-/- hTDP1 cells, no CPT, ATP luminescence, 48 h; Potency, µM (doses to about 46.2 µM), hits mostly inhibitors; hit rate 15% among 420,000; AID 686978, 2013; further: nearly all actives have a fitted effect of over 55% in size
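Growth of hTDP1-complemented DT40 Tdp1-knockout cells is measured by ATP luminescence after at least 48 hr compound exposure at 37 °C, with DMSO substituting for the 20 nM CPT used in the parallel screen.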
DT40 TDP1 CPT = growth inhibition of DT40 Tdp1-/-;hTDP1 cells with camptothecin (screen for TDP1 inhibitors). chicken DT40 Tdp1-/-;hTDP1 cells + 20 nM CPT, ATP luminescence, 48 h. Potency, µM (titrated, usually from 46.2 µM), most hits filed as inhibitors. hit rate 12% among 420,000. AID 686979; further: nearly all actives have a fitted effect of over 55% in size
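Chicken DT40 Tdp1-/- cells complemented with human TDP1, 400 cells/well, exposed to compounds plus 20 nM camptothecin for at least 48 h at 37 C; viability read as ATP content by CellTiter-Glo luminescence.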
Numbers stand for hits; i = inactive; ? = inconclusive; nt = no result shown. Hits are enriched below; roughly 17% of the tested compounds scored in any of these assays. The call rests on the fitted dose curve; in most records, active means well fitted curve in the direction sought with a large enough effect; inconclusive means small, poorly fitted or top-dose-only effect, or another doubt; inactive means no such curve, though single readings can be large; an effect the other way counts as inactive or inconclusive.

SMILES	HepG2 viability	TGFb inhibitor	ATXN viability	ATXN2 expr inh	DT40 TDP1 no CPT	DT40 TDP1 CPT
O=S1(=O)N(Cc2ccccc2)CCCN1Cc1cccc(Cl)c1	i	i	i	i	?	i
C=C1[C@@H]2C[C@@]3([C@H]1O)[C@H]1C[C@@H]4[C@@]5(C)CC[C@H](O)[C@]4([C@H]1N(CC)C5)[C@H]3C[C@H]2O	nt	nt	i	nt	nt	nt
C[C@H]1COC(=O)[C@H](Cc2ccc(F)cc2)CC/C=C/C[C@@H](CC(=O)N(CCO)Cc2ccccc2)C(=O)N1	i	?	?	i	18.4µM	23.1µM
CC(N)(COP(=O)(O)Oc1ccccc1)C(=O)O (configuration not stated)	nt	nt	nt	nt	i	i
CCN1C[C@@]2(C)CC[C@@H](OC)[C@@]34C2C(O)[C@@]2(OCO[C@]25CC(OC)C2C[C@@]3(O)C5C2O)C14 (some centres not stated)	nt	nt	nt	nt	i	i
COc1ccc(-n2nnnc2C(c2cc3ccccc3o2)N2CCC(n3c(=O)[nH]c4ccccc43)CC2)cc1 (configuration not stated)	i	?	7.94µM	7.94µM	23.1µM	?
C[C@H]1CC[C@]2(NC1)O[C@H]1C[C@H]3[C@@H]4CC[C@H]5C[C@@H](O)CC[C@]5(C)[C@H]4CC[C@]3(C)[C@H]1[C@@H]2C	nt	nt	nt	nt	?	i
CC(=O)C1=C(O)C2(C)c3c(O)c(C)c(O)c(C(C)=O)c3OC2CC1=O (configuration not stated)	i	?	i	nt	23.1µM	?
Cc1cccc(C(C)C)c1NC(=O)Cn1c(=O)oc2cc(S(=O)(=O)N3CCCC3)ccc21	i	nt	nt	nt	15µM	18µM
NCc1cccnc1	nt	nt	i	i	i	i
COC1CC2C=C(C)C=CC=CC(=O)NC(c3ccccc3)CC=CCCC(O)CC(=O)C2=C1O (configuration not stated)	i	?	14µM	2.8µM	0.52µM	0.46µM
C=CCN1C(=O)NC(=O)/C(=C/c2ccc(OC)c(COc3ccc(NC(C)=O)cc3)c2)C1=O	i	i	i	i	3.7µM	2.6µM
COC(=O)C1=C(c2cccc(OC)c2OC)C[C@@H]2CC[C@H]1N2C(=O)N1CCC(O)CC1	i	i	i	i	i	i
CC(C)(C)c1ccc(OCC(=O)Nc2ccc(Cl)cc2C(=O)c2ccccc2)cc1	i	i	i	i	i	?
Cc1ccc2c(C)c3ccc4ccccc4c3c[n+]2c1	i	?	i	?	4.6µM	3.7µM
COC(=O)C1=C(c2cccc(OCc3ccccc3)c2)C[C@@H]2CC[C@H]1N2C(=O)NCc1ccccc1OC	i	?	i	i	23µM	?
COC(=O)C1=C(c2ccc(OC(F)(F)F)cc2)C[C@@H]2CC[C@H]1N2C(=O)NC(C)C	i	i	i	i	21µM	16µM
CC(C)NCC(O)c1ccc(C2CCCC2)cc1 (configuration not stated)	i	i	i	i	16µM	16µM
CCCCn1nnnc1C(c1ccnc2ccccc12)N1CCC2(CC1)C(=O)NCN2c1ccccc1 (configuration not stated)	i	i	?	i	?	16.4µM
Cc1cc(C(C)(C)C)cc(C)c1CC1=NCCN1	i	i	i	i	?	?
COc1ccc(CNC(=O)Cn2c(=O)nc(-c3ccccc3F)c3cc(Cl)ccc32)cc1	i	i	nt	nt	2.1µM	1.5µM
CCN(CC)S(=O)(=O)c1cc(NC(=O)C(C)N2CC=C(c3ccccc3)CC2)ccc1C (configuration not stated)	i	i	i	i	6.5µM	8.2µM
c1cnc2ccc(C(c3nnnn3C3CCCCC3)N3CCN(C4CCCCC4)CC3)cc2c1 (configuration not stated)	i	i	?	i	13µM	13µM
COC(=O)c1cn(Cc2ccc(F)cc2)c2ccccc12	i	i	i	nt	i	?
CCCCCn1c(=O)c(C(=O)NCc2ccc(Cl)cc2)c(O)c2ccccc21	i	i	i	i	?	?
SMILES	HepG2 viability	TGFb inhibitor	ATXN viability	ATXN2 expr inh	DT40 TDP1 no CPT	DT40 TDP1 CPT
COCCN(CCOC)S(=O)(=O)c1ccc(C(=O)Nc2sc3c(c2C(N)=O)CCCC3)cc1	i	i	i	i	?	?
Cc1ccc(C(C)C)c(OCC(=O)N2CCN(CCc3ccncc3)CC2)c1	i	i	i	i	?	?
CC1(C)c2[nH]c3ccccc3c2C[C@H]2C(=O)N(Cc3ccccc3F)C(=O)N21	i	?	i	?	nt	nt
CCc1cccc(CC)c1NC(=O)Cn1c(-c2ccc(F)cc2)noc1=O	i	i	i	i	i	i
O=C(Cn1c(=O)oc2cc(S(=O)(=O)N3CCCCC3)ccc21)NCc1ccc(Cl)cc1	i	?	?	?	7.31µM	9.2µM
O=C(Cn1c(=O)oc2cc(S(=O)(=O)N3CCCCC3)ccc21)NCc1ccc(F)cc1	i	i	i	i	5.8µM	5.17µM
CC(C)(C)OC(=O)N(CCc1ccccc1)Cc1ccc(OCc2cccc(NC(=O)c3ccccc3)c2)cc1	i	i	i	i	20.6µM	?
O=c1[nH]c2ccccc2n1C1CCN(C(c2cc3ccccc3o2)c2nnnn2-c2ccc3c(c2)OCCO3)CC1 (configuration not stated)	i	i	?	12.6µM	14.6µM	?
C=C1CCC(O)C/C1=C\C=C1/CCCC2(C)C1CCC2C(C)CCCC(C)C (configuration not stated)	nt	nt	nt	nt	27µM	24µM
Cc1ccc(-n2sc3ccccc3c2=O)cc1	i	?	?	i	3.26µM	2.91µM
C/C(=N\N1CCCCCC1)c1c(O)n(-c2ccccc2C)c(=O)[nH]c1=O	i	i	i	nt	0.13µM	i
CC(C)OP(=O)(OC(C)C)C(O)c1ccc2c(c1)OCO2 (configuration not stated)	i	i	i	i	i	i
N#Cc1ccc(CN2CC[C@@]3(CCCN(C(=O)Oc4ccccc4)C3)C2)cc1	nt	nt	nt	nt	?	i
CCCc1cc(N2CCN(c3cccc(C)c3C)CC2)n2cnnc2n1	i	i	i	i	18µM	16µM
COc1cc2c(c(OC)c1OC)-c1ccc(OC)c(=O)cc1C(NC(C)=O)CC2 (configuration not stated)	i	i	i	i	0.0092µM	0.0184µM
Nc1ccc(Cl)cc1N	nt	nt	?	i	i	?
CN1C[C@H](C(=O)NC2(C)OC3(O)[C@@H]4CCCN4C(=O)[C@H](Cc4ccccc4)N3C2=O)CC2c3cccc4[nH]cc(c34)C[C@H]21 (some centres not stated)	i	i	i	i	16µM	16µM
